In PubChem BioAssay AID1020 (Sanford-Burnham Center for Chemical Genomics, 2008):
Hit rate of the full screen: of about 200,000 compounds, about 240 (0.12%) were called active. The entries come from a sample that favours actives as a whole. A number with no mark means an inactive call. No stated cut-off is given here; in the data, active means inhibition above about 50%; inactive means the rest.

system: glucose-6-phosphate dehydrogenase [Leuconostoc mesenteroides]; experiment: L. mesenteroides G6PDH inhibitors, counter-screen for G6PDH-coupled screening assays, biochemical, Leuconostoc mesenteroides enzyme (AID 1020); conditions: Purified L. mesenteroides G6PDH, diaphorase/resazurin coupled fluorescence, 45 min; at 5 µM; active compounds read high

Compared with `CCOc1ccc(C(c2c(C)[nH][nH]c2=O)c2c(C)[nH][nH]c2=O)cc1OCC`, `CCOc1cc(NS(=O)(=O)c2ccc(OC)cc2)c(OCC)cc1NC(C)=O` is lower in inhibition: 12.1% for the first, 6.7% for the second.

Going from `O=C(CC1NCCNC1=O)Nc1cc(Cl)cc(Cl)c1` (stereo not given) to `O=C(COC(=O)CSc1nnc(-c2ccc(Cl)cc2)o1)Nc1cc(Cl)cc(Cl)c1`, the inhibition falls from -3.6% to -35.2%.

Compared with `Cc1ccc(C(=O)c2ccc(N3CCN(C)CC3)c([N+](=O)[O-])c2)cc1`, `CCN1CCN(C(=O)c2ccc(CN(c3ccc(C)c(C)c3)S(C)(=O)=O)cc2)CC1` is lower in inhibition: 9.1% for the first, 4.1% for the second.

First: O=C(NC(=S)NC1CCSC1=O)c1ccccc1F (stereo not given)
Second: CC(C)CNC(=S)NC(=O)c1ccc(Cl)cc1
The inhibition of the first is higher: 13.8% for the first, 4.7% for the second.

Compared with `O=C(CSc1nnc(SCc2ccc(Cl)cc2)s1)N/N=C/c1ccccc1Cl`, `O=C(CSc1ccc(-c2ccco2)nn1)NCc1ccc2c(c1)OCO2` is higher in inhibition: -21.5% for the first, 6.1% for the second.

Going from `CCC(C)(C)NC(=O)C1c2ccccc2Oc2ccccc21` to `Cc1ccccc1C(=O)OC1OC(=O)C(Cl)=C1Nc1ccccc1` (stereo not given), the inhibition falls from 3.6% to 2.3%.

Going from `COC(=O)c1ccc(NC(=O)CSc2nncc3ccc(OC)c(OC)c23)cc1` to `C=CCn1c(CCNC(=O)c2ccccc2F)nnc1SCC(=O)Nc1ccc(OC)cc1`, the inhibition falls from 2.5% to 0.9%.

Going from `CCC(C)NCCOCCOc1ccc(Br)cc1C` (stereo not given) to `C/C(Cc1ccccc1)=N\NC(=O)CNC(=O)c1cccc(Br)c1`, the inhibition rises from 6.6% to 8.4%.

Going from `COc1ccc(C(C(=O)NC2CCCCC2)N(C(=O)Cc2c[nH]c3ccccc23)c2ccccc2)cc1OC` (stereo not given) to `COc1ccc(-c2cc(C(=O)NC(Cc3c[nH]c4ccccc34)C(=O)O)c(C)o2)cc1OC` (stereo not given), the inhibition falls from 14.4% to 6.7%.

Going from `C/C(=N\OC(=O)c1ccccc1)c1c(C)nc2cc(C)ccn12` to `CC(=O)Oc1c(C(=O)c2nnc(C)o2)c(=O)n(Cc2ccccc2)c2ccccc12`, the inhibition rises from 1.1% to 2.5%.

First: CCc1ccc(N2CC(O)=C(c3nc4ccccc4c(=O)[nH]3)C2=N)cc1
Second: CCOC(=O)C1=C(c2ccc(OC)cc2)C(=O)c2ccccc2C1=O
The inhibition of the first is lower: 16.2% for the first, 31.9% for the second.

Compared with `CC(C)N(Cc1ccccc1)C(=S)Nc1ccc(OC(F)F)cc1`, `COC(=O)Cc1ccc(NC(=S)NCc2ccccc2)cc1` is higher in inhibition: 0.3% for the first, 12.1% for the second.

Going from `Cc1cccc(NC(=S)NCCN(C2CCCCC2)C2CCCC2)c1` to `Cc1cccc(OCCC(=O)Nc2cc(S(=O)(=O)N3CCCCC3)ccc2N2CCOCC2)c1`, the inhibition rises from 3.8% to 5.4%.

First: COc1ccc(Cl)cc1NC(=O)CNc1ccccc1F
Second: CCOC(=O)c1ccc[n+](CC(=O)Nc2ccccc2OC(F)F)c1
The inhibition of the first is lower: -1.9% for the first, 6.3% for the second.

First: S=c1[nH]nc(-c2ccco2)n1/N=C/c1ccc(Br)s1
Second: O=C1CSC(=S)N1/N=C/c1ccc(O)c([N+](=O)[O-])c1
The inhibition of the first is higher: 8.8% for the first, 5.2% for the second.

Compared with `O=C(COc1ccc(S(=O)(=O)NCc2ccccc2)cc1)N1CCOCC1`, `O=C(c1ccccc1-c1ccccc1)N1CCOCC1` is lower in inhibition: 4.2% for the first, 1.2% for the second.

Going from `Cn1c(N)c(C(=O)COC(=O)c2ccccc2NCc2ccco2)c(=O)n(C)c1=O` to `O=C(COC(=O)c1cnccn1)Nc1cccc2ccccc12`, the inhibition rises from 0.8% to 4.3%.

First: CCOC(=O)c1cnc2[nH]c3ccccc3n2c1=O
Second: CCOC(=O)c1c(C)[nH]c(=S)c(C#N)c1-c1ccccc1
The inhibition of the first is higher: 5% for the first, -20.7% for the second.

Going from `O=[N+]([O-])c1cccc(-c2nnc3c4ccccc4c4ccccc4n23)c1` to `CCOc1ccc(C(=O)Nc2cccc(-c3ccc4nncn4n3)c2)cc1`, the inhibition falls from 9.1% to 2.6%.

Compared with `CC(C)N1C(=O)N(c2ccccc2)C(C)(O)CC1(C)C` (stereo not given), `Cc1nnnn1/C(=C\c1ccccc1)C(=O)OCC(=O)N1CC2(C)CC1CC(C)(C)C2` (stereo not given) is lower in inhibition: 5.1% for the first, -6.6% for the second.

Going from `O=C1Nc2ccc([N+](=O)[O-])cc2C1=Nc1cccc(CO)c1` to `Cc1ccc(C(=O)N2CC(=O)Nc3ccccc32)o1`, the inhibition falls from 46.7% to 2.3%.

Going from `Cc1nc(N)c(Br)c(C)c1Br` to `Cc1nn2cc(-c3ccc(Cl)cc3)cnc2c1Br`, the inhibition falls from 4% to -0.7%.

Compared with `Cc1ccc(C)c(-n2ccnc2SCC(N)=O)c1`, `Cc1ccc(SCCC(=O)Nc2cc(C)on2)cc1` is lower in inhibition: 13.8% for the first, 6.5% for the second.

First: O=C(NC1CCCC1)C(c1ccc(N2CCOCC2)cc1)N(C(=O)c1ccco1)c1ccccc1F (stereo not given)
Second: OC(COCc1ccco1)CN1CCN(c2ccccc2)CC1 (stereo not given)
The inhibition of the first is higher: 14.1% for the first, 12.4% for the second.

Compared with `COc1cccc(NC(=O)c2ccc3c(SCC(=O)O)c4c(nc3c2)CCCC4)c1`, `COc1ccc(N2CCN(C(=O)c3ccc4c(Cl)c5c(nc4c3)CCCC5)CC2)cc1` is higher in inhibition: 6% for the first, 17.9% for the second.

Going from `NS(=O)(=O)c1ccc(NC(=O)COC(=O)C2(c3ccc(F)cc3)CCCC2)cc1` to `Cc1cc(NS(=O)(=O)c2ccc(NC(=S)NC(=O)c3ccc(F)cc3Cl)cc2)no1`, the inhibition falls from 16.5% to 7.4%.

Compared with `COc1ccc(/C=C2/C(=O)OCc3cc(OC)c(OC)cc32)c(OC)c1`, `COc1cc(C(=O)NCc2ccc(-n3cccc3)cc2)cc(OC)c1OC` is higher in inhibition: -2.8% for the first, 12.2% for the second.

First: CCO[C@H]1OC(C(=O)N2CCOCC2)=C[C@@H](c2ccc3c(c2)OCO3)[C@@H]1CCCO
Second: CCO[C@H]1OC(C(=O)Nc2ccccc2)=C[C@@H](C2CC2)[C@@H]1CCCO
The inhibition of the first is lower: 9.9% for the first, 10.9% for the second.

Going from `CCOC(=O)C1CN(S(=O)(=O)c2ccc(F)cc2)C1` to `CCc1nc(C)cn1S(=O)(=O)c1cc([N+](=O)[O-])ccc1Cl`, the inhibition rises from 4.5% to 6.7%.

Going from `Clc1ccc2nc(CSc3ccccc3)cn2c1` to `CSc1c(SCc2ccccc2)cnn(Cc2ccccc2)c1=O`, the inhibition rises from 5% to 5.1%.

First: CN1CCN(CC#CCC2(O)c3ccccc3-c3ccccc32)CC1
Second: CCOC(=O)c1oc2c(CN3CCN(C)CC3)c(O)ccc2c(=O)c1-c1ccc(Br)cc1
The inhibition of the first is higher: 4.1% for the first, -12.6% for the second.

Going from `CCCc1cc(=O)[nH]c(SCC(=O)N2CCN(S(=O)(=O)c3ccc(C)cc3C)CC2)n1` to `COC(=O)CC(=O)N1CCN(c2ccc(Cl)c(Cl)c2)CC1`, the inhibition falls from 2.8% to -3.9%.

First: N#Cc1ncc(C(F)(F)F)cc1Oc1cccnc1
Second: O=C(/C=C/c1ccc(Cl)c([N+](=O)[O-])c1)c1cccnc1
The inhibition of the first is higher: 1.5% for the first, 0.4% for the second.

Compared with `O=C(N/N=C/c1ccco1)c1ccc(C(=O)N/N=C/c2ccco2)o1`, `O=C(N/N=C/c1sc(N2CCCCC2)nc1-c1cccs1)c1cccnc1` is lower in inhibition: 2.5% for the first, 0.4% for the second.

Compared with `COc1ccc2c(c1)c(=O)c(C(=O)c1ccc(Cl)cc1)cn2CC(=O)Nc1ccc(F)cc1`, `Cc1csc(Nc2ccc(Cl)cc2)[n+]1-c1ccc(Cl)cc1` is lower in inhibition: -1.7% for the first, -4% for the second.

Going from `CC1(C)C2CC=C(/C=N/NC(=O)c3ccc(Cl)cc3)C1C2` (stereo not given) to `CC(/C=C/c1ccccc1)=N\NC(=O)C1CC1(C)c1ccccc1` (stereo not given), the inhibition falls from 6.3% to 5.3%.

Going from `COc1cc(NC(=O)c2cccnc2SC)cc(OC)c1` to `CCC(=O)Nc1sc(C(=O)Nc2ccccc2)c(C)c1C(=O)OC`, the inhibition rises from 5.3% to 7.8%.

First: Cc1c(Br)c([N+](=O)[O-])nn1CC(=O)Nc1sc2c(c1C(=O)OC(C)C)CCC(C)C2 (stereo not given)
Second: Cc1ccc(-c2nc(C)sc2CC(=O)OCC(=O)Nc2c(F)cccc2F)cc1
The inhibition of the first is lower: -7.9% for the first, -6.1% for the second.

First: COc1ccc(/C=N/S(=O)(=O)c2ccccc2)cc1OC
Second: Cc1nc2ccccc2nc(C)c1=NOCc1ccc(Cl)cc1Cl
The inhibition of the first is higher: 8.4% for the first, -13.7% for the second.

Compared with `Cc1onc(-c2ccccc2)c1C(=O)N1CCOCC1`, `CCOc1cc(C(=O)OCC(=O)Nc2cccc(C)c2)ccc1OCC(=O)N1CCOCC1` is lower in inhibition: 17.6% for the first, -19.1% for the second.

First: C/C(=N\NC(=O)CNC(=O)C(c1ccccc1)c1ccccc1)c1ccc(C)cc1
Second: COc1ccc([C@H]2[C@H](C(C)=O)N3N=Cc4ccccc4C3C23C(=O)OC(C)(C)OC3=O)cc1 (stereo not given in full)
The inhibition of the first is higher: 11.2% for the first, 4% for the second.

Compared with `COc1cc(NC(=S)NNC(=O)CC(C)C)c(OC)cc1Cl`, `COc1ccc(C(=O)C2CCCN(C(=O)c3cc4nc(C)cc(C)n4n3)C2)cc1F` (stereo not given) is higher in inhibition: -0.9% for the first, 0.8% for the second.

Going from `O=C(CN1C(=O)c2cccc3cccc(c23)C1=O)N1CCCCC1` to `Cc1cccc(-n2c(SCC(N)=O)nc3c(c2=O)C2(CCCCC2)Cc2ccccc2-3)c1`, the inhibition rises from -0.3% to 7.9%.

Going from `CSc1ccc(CNCCN2CCOCC2)cc1` to `O=[N+]([O-])c1cc(S(=O)(=O)CCCN2CCOCC2)ccc1F`, the inhibition falls from 11% to 10.3%.

Going from `ClC1(Cl)CC1CSc1ncn[nH]1` (stereo not given) to `C=CCn1c(CCNC(=O)c2cccs2)n[nH]c1=S`, the inhibition falls from 10.4% to 10.1%.

First: CCNC(=S)N(CCc1c(C)[nH]c2ccc(C)cc12)Cc1ccco1
Second: O=C(Nc1ccc(-c2ccc3nncn3n2)cc1)C1CCCCC1
The inhibition of the first is higher: 13.2% for the first, 3.6% for the second.

For `O=c1[nH]c2ccccc2n2c(-c3ccccc3)nnc12`, the inhibition was 50% (active).
For `CCOC(=O)c1c(C)[nH]c2c1-c1ccccc1C(=O)C2=O`, the inhibition was 55.3% (active).
For `Cc1oc2c(c1C(=O)N1CCOCC1)C(=O)c1ccccc1C2=O`, the inhibition was 57.7% (active).
